# Measurements from PubChem BioAssay AID1688 (National Center for Advancing Translational Sciences (NCATS), 2009).
# About 2,400 (1.1%) of roughly 220,000 compounds were called active. About 7% were inconclusive and are not listed. The call rests on the fitted dose curve; in most records, active means well fitted inhibition curve with a large enough effect; inconclusive means small, poorly fitted or top-dose-only effect, or effect the other way; inactive means no such curve, though single readings can be large or run the other way. Shown is part of a subset that was picked to be rich in actives.
# Test: qHTS Multiplex Assay to Identify Dual Action Probes in a Cell Model of Huntington: Aggregate Formation (GFP); further: nearly all actives have a fitted effect of over 60% in size
# Settings: PC12 HttQ103-GFP aggregates, Acumen cytometry, 40 h; series mostly up to 9.22 µM; activity change, negative = inhibition: at the top concentration
# Description: NIH Chemical Genomics Center [NCGC]
# NIH Molecular Libraries Probe Production centers Network [MLPCN]
# Assay Submitter (PI): Wei Zheng
# Huntington's disease is a neurodegenerative disorder caused by a trinucleotide repeat expansion in Exon 1 of the Huntingtin gene. The CAG trinucleotide encodes glutamine and polyglutamine expansions cause cell death in selective areas of the brain. Huntington polyglutamine repeats have the tendency to form aggregates which are observable in later stages of the disease. The exact nature of the aggregates, whether toxic, protective, or insignificant, is unclear.
# A stable PC12 cell line containing a gene fusion of Exon 1 of the Huntingtin gene linked to GFP under the control of the inducible ecdysone promoter were used as the cell-based model of Huntington Disease for high throughput screening. Exon 1 of the Huntingtin gene contained an expansion of 103 polyglutamines (Q103) which, when expressed, caused cell death and distinct, bright GFP aggregates. The amount of cell death and the size and intensity of GFP aggregates increased over time and induction level. The cell death were quantified with a measurement of ATP content in the cells. A maximal 40-50% of cell death was observed when the Huntington gene was induced in this cell line.
# We optimized this assay in a homogeneous 1536 well format. A quantitative high throughput screen (qHTS) was conducted on the PC12 cells which were induced to express the toxic fusion construct. Small molecules which reduced aggregate formation were identified bu using a laser scanning cytometer calibrated to detect the aggregates in cell lysates.
# PC12 cells stably containing a construct with an ecdysone inducible promoter expressing GFP fused to the exon 1 of HTTQ103 (Huntington protein which containing a 103 ployglutamine expansion) were used.
# NCGC Assay Protocol Summary:
# Sequence, Parameter, Description
# 1, Reagent, 5 uL 1500 cells/well 1536 TC treated White clear bottom plate
# 2, Compound, 23 nL Tebufenozide inducer (100 nM final) to all columns
# 3, Compound, 23 nL 40 uM to 0.5 nM Libraries
# 5, Reagent, 5 ul ATPLite cell death assay reagent
# 6, Detector, Aggregate quantitation by Acumen Explorer
# Media consisted of phenol red free DMEM + 5% equine serum (Hyclone # SH30072.03 ), 5% supplemented Bovine Calf Serum (Hyclone # SH30074.03 ), 1x pen/strep, no G418
# Acumen Explorer was used to quantitate GFP aggregates using the following criteria: […] laser excitation, 500-530 nm emission, the PMT was set at a voltage of 450 volts, and objects ranging in size of […] in size having a signal of 6 STDEV above background were collected.
# Control columns: 1 = DMSO, 2= 2 uM teb dilns (1:1), 4 = 100 nM Teb inducer. Sample columns received 100 nM Teb.
# On the % scale 0 is the no-effect control and ±100 the full control effect.
SMILES,"activity change, negative = inhibition",Potency
O=Cc1cn(Cc2ccc(F)cc2Cl)c2ccccc12,–,10 µM (active)
Cc1ncc(CC(=O)n2cc(C(=O)c3cc(Cl)ccc3O)cn2)s1,–,14.1 µM (active)
c1ccc2sc(SNC3CCCCC3)nc2c1,4.56% [at 46.1 µM] (inactive),–
CN1CCN(/N=C/c2c[nH]c3ccccc23)CC1,-7.16% (inactive),–
CCCCC(=O)N/N=C/c1c(O)n(CC)c(=S)n(CC)c1=O,–,3.98 µM (active)
CCCCCn1c(=O)c(C(=O)NCc2ccccn2)c(O)c2ccccc21,–,31.6 µM (active)
CCCCC(=O)N/N=C/c1c(O)n(-c2ccccc2)c(=O)[nH]c1=O,-6.96% (inactive),–
COC([CH2][Hg])CNC(=O)c1ccccc1OCC(=O)O (stereo not given),7.98% [at 46.1 µM] (inactive),–
CCCCC(=O)N/N=C/c1c(O)n(CCC2=CCCCC2)c(=O)[nH]c1=O,7.87% (inactive),–
CC1C2Cn3c(nc4ccccc43)C1N(C)O2 (stereo not given),-32.9% (inactive),–
COc1cccc(CN2CCCC(C(=O)c3ccccc3SC)C2)c1O (stereo not given),7.86% (inactive),–
CN1CCCC(=C(c2cccs2)c2cccs2)C1,12.7% [at 46.1 µM] (inactive),–
C=CCN1CCC23c4c5ccc(O)c4O[C@H]2C(=O)CC[C@@]3(O)C1C5 (stereo not given in full),-12.6% [at 46.1 µM] (inactive),–
O=C(N/N=C/c1ccc([N+](=O)[O-])o1)c1cc([N+](=O)[O-])cc([N+](=O)[O-])c1O,8.73% [at 46.1 µM] (inactive),–
CC(Cc1ccccc1)NC=O (stereo not given),7.73% [at 46.1 µM] (inactive),–
COc1ccc(-n2c(-c3ccccc3)nc3ccccc3c2=O)cc1,-2.76% (inactive),–
CC[N+]1(CCOC(=O)C(O)(c2ccccc2)c2ccccc2)CCCCC1,0.998% [at 46.1 µM] (inactive),–
CCCn1c(C(=O)c2ccccc2OC)nc2ccccc21,5.56% (inactive),–
CCCCCn1c(=O)c(C(=O)Nc2c(C)n(C)n(-c3ccccc3)c2=O)c(O)c2ccccc21,-4.15% [at 46.1 µM] (inactive),–
CC(C)c1ccc(-n2c(O)c(/C=N/N3CCOCC3)c(=O)[nH]c2=S)cc1,-11.4% (inactive),–
